{
  "source": "PubChem BioAssay AID540254",
  "about": "(Southern Research Specialized Biocontainment Screening …, 2011)",
  "note": "The campaign covered roughly 1,800 compounds. Fewer than 10 were called active. The rule behind the calls is not given here. These entries were drawn from the full list. Entries that show only a call come without a potency. Potency and affinity values are given separately.",
  "data": [
    {"experiment": "antiviral activity against H1N1 influenza, dose response, cell-based, strain KY180 (AID 540254)", "settings": "H1N1 KY180 influenza antiviral cell-based screen; series mostly up to 40 µM", "values": [
      {"smiles": "COCc1cc(=O)[nH]c(Nc2nc3ccc(C)cc3o2)n1", "outcome": "inactive"},
      {"smiles": "O=C(CCCN1C(=O)c2ccccc2C1=O)Nc1sc2c(c1C(=O)NCc1ccco1)CCC2", "outcome": "inactive"},
      {"smiles": "Cc1ccc(-c2nc3ncccn3c2Nc2ccc3c(c2)OCO3)o1", "outcome": "inactive"},
      {"smiles": "O=[N+]([O-])c1cc(/C=N/N/C(=N/c2ccccn2)c2ccccn2)ccc1O", "outcome": "inactive"},
      {"smiles": "O=[N+]([O-])c1cc2no[n+]([O-])c2cc1N1CCCCC1", "outcome": "inactive"},
      {"smiles": "CCOc1ccc(C(=O)N/N=C/c2cccc3cccnc23)cc1", "outcome": "inactive"},
      {"smiles": "Cc1nc2ccc(S(=O)(=O)Nc3cccc(-c4nc5cccnc5s4)c3C)cc2s1", "outcome": "inactive"},
      {"smiles": "COc1cc(C2CC(=O)Oc3c(C(CCN4CCCC(C)C4)c4ccc(N(C)C)cc4)c(OC)cc(OC)c32)cc(OC)c1OC", "note": "(stereo not drawn)", "outcome": "inactive"},
      {"smiles": "CCOc1cc2c(cc1OCC)-n1cccc1C(c1ccc(C(C)C)cc1)NC2", "note": "(stereo not drawn)", "outcome": "inactive"},
      {"smiles": "CSc1cccc(NC(=S)N(CCN(C)C)C(C)c2ccccn2)c1", "note": "(stereo not drawn)", "outcome": "inactive"},
      {"smiles": "Cc1ccccc1NC(=S)N(CCN(C)C)C(C)c1ccccn1", "note": "(stereo not drawn)", "outcome": "inactive"},
      {"smiles": "O=C(Cn1cc(SCc2ccc(Cl)cc2)c2ccccc21)N1CCOCC1", "outcome": "inactive"},
      {"smiles": "O=C1C(NS(=O)(=O)c2ccc(Br)cc2)=C(N2CCCCC2)C(=O)c2ccccc21", "outcome": "inactive"},
      {"smiles": "CCN(CC)C(=O)CCc1nc2sc3c(c2c(=O)[nH]1)CCCC3", "outcome": "inactive"},
      {"smiles": "O=C(CN1CCN(Cc2cccc(Cl)c2)C1=O)NCc1ccccn1", "outcome": "inactive"},
      {"smiles": "Cc1ccc(Cl)c(NC(=O)COC(=O)CNS(=O)(=O)/C=C/c2ccccc2)c1Cl", "outcome": "inactive"},
      {"smiles": "CC(C)C(=O)N(c1ccc2oc(=O)sc2c1)S(=O)(=O)c1ccccc1", "outcome": "inactive"},
      {"smiles": "CC(=NNC(=S)N1CCC1)c1ccccn1", "outcome": "inactive"},
      {"smiles": "COc1ccccc1C(CCNCc1ccc(N(C)C)cc1)c1ccc(OC(C)C)cc1", "note": "(stereo not drawn)", "outcome": "inactive"},
      {"smiles": "CSC1=NC(C)(C)CC2(C)Nc3ccccc3N12", "note": "(stereo not drawn)", "outcome": "inactive"},
      {"smiles": "Cc1cccn2cc(CCNS(=O)(=O)c3ccc4c(c3)OCCO4)nc12", "outcome": "inactive"},
      {"smiles": "Cc1cc(C(=O)N/N=C/c2cc([N+](=O)[O-])ccc2O)c2ccccc2n1", "outcome": "inactive"},
      {"smiles": "CC(C)(C)c1nnc(N/N=C/c2cc(Br)ccc2O)n(N)c1=O", "outcome": "inactive"}
    ]}
  ]
}
